Over roughly 16,000 sequences, “rpm ratio (pull-down/input)” has its median near 0.94; the highest 2% begin near 1.7. What follows is part of a selection rich in the highest values, with near analogues and random picks from the rest.
target: T1, MBP-FoxP1dN (Mus musculus, UniProt P58462 326-579); assay: PD-seq (MBP pull-down with sequencing); 20 mM Tris-HCl pH 7.5, 100 mM NaCl, 1.5 mM MgCl2, 0.4 uM protein, 0.1 uM dsDNA library, 30 min, room temperature, amylose pull-down; high values mean tight binding; settings: protein: recombinant; tags: His6-MBP; chain copies: 2; dsDNA, one strand shown
T1 sequence: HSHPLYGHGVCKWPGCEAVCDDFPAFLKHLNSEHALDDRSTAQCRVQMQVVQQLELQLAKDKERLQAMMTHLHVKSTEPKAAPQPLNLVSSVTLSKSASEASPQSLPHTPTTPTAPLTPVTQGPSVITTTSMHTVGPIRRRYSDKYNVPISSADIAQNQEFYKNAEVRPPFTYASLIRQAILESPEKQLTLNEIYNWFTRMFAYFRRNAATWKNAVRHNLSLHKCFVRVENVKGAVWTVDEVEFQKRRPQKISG
How it was run: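 The N-terminus-lacking fragment of mouse FoxP3 or FoxP1 carried a His6-MBP tag and was expressed in E. coli. At 0.4 µM it was incubated with 0.1 µM Klenow-filled degenerate double-stranded DNA library for 30 min at room temperature in Tris pH 7.5 buffer with NaCl and MgCl2, and complexes were caught on amylose resin, washed three times, released with proteinase K, PCR-barcoded and Illumina-sequenced. Binding is reads-per-million enrichment of pull-down over input with replicates pooled.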

Sequence	binding signal
GATGATTGTTCTCCCAGCTGATGAATTGCATTTATCGAGTAAACAAATTTTCCTAATCTTTCTGTTCAAGCGCCATCTAC	1.77 RPM ratio (pull-down/input)
GATGATTGTTCTCCCAGCTGATGAATTACAAGGTTCGAGTAAACAAATTTTCCTAATCTTTCTGTTCAAGCGCCATCTAC	1.09 RPM ratio (pull-down/input)
GATGATTGTTCTCCCAGCTGATGAATTTCCTATTTCGAGTAAACAAATTTTCCTAATCTTTCTGTTCAAGCGCCATCTAC	0.887 RPM ratio (pull-down/input)
GATGATTGTTCTCCCAGCTGATGAATTTTGTATTTCGAGTAAACAAATTTTCCTAATCTTTCTGTTCAAGCGCCATCTAC	1.42 RPM ratio (pull-down/input)
GATGATTGTTCTCCCAGCTGATGAATTGTTTGCGTCGAGTAAACAAATTTTCCTAATCTTTCTGTTCAAGCGCCATCTAC	2.27 RPM ratio (pull-down/input)
GATGATTGTTCTCCCAGCTGATGAATTCATATTGTCGAGTAAACAAATTTTCCTAATCTTTCTGTTCAAGCGCCATCTAC	1.9 RPM ratio (pull-down/input)
GATGATTGTTCTCCCAGCTGATGAATTCACAACATCGAGTAAACAAATTTTCCTAATCTTTCTGTTCAAGCGCCATCTAC	2.11 RPM ratio (pull-down/input)
GATGATTGTTCTCCCAGCTGATGAATTGGTTGTGTCGAGTAAACAAATTTTCCTAATCTTTCTGTTCAAGCGCCATCTAC	1.2 RPM ratio (pull-down/input)
GATGATTGTTCTCCCAGCTGATGAATTGCTATTTTCGAGTAAACAAATTTTCCTAATCTTTCTGTTCAAGCGCCATCTAC	2.22 RPM ratio (pull-down/input)
GATGATTGTTCTCCCAGCTGATGAATTGTCACGGTCGAGTAAACAAATTTTCCTAATCTTTCTGTTCAAGCGCCATCTAC	0.924 RPM ratio (pull-down/input)
GATGATTGTTCTCCCAGCTGATGAATTTCCAATATCGAGTAAACAAATTTTCCTAATCTTTCTGTTCAAGCGCCATCTAC	1.02 RPM ratio (pull-down/input)
GATGATTGTTCTCCCAGCTGATGAATTATCTTGGTCGAGTAAACAAATTTTCCTAATCTTTCTGTTCAAGCGCCATCTAC	0.937 RPM ratio (pull-down/input)
GATGATTGTTCTCCCAGCTGATGAATTTTTGTTGTCGAGTAAACAAATTTTCCTAATCTTTCTGTTCAAGCGCCATCTAC	2.85 RPM ratio (pull-down/input)
GATGATTGTTCTCCCAGCTGATGAATTCTATCTGTCGAGTAAACAAATTTTCCTAATCTTTCTGTTCAAGCGCCATCTAC	0.875 RPM ratio (pull-down/input)
GATGATTGTTCTCCCAGCTGATGAATTCCTGATGTCGAGTAAACAAATTTTCCTAATCTTTCTGTTCAAGCGCCATCTAC	1.08 RPM ratio (pull-down/input)
GATGATTGTTCTCCCAGCTGATGAATTAACGAGTTCGAGTAAACAAATTTTCCTAATCTTTCTGTTCAAGCGCCATCTAC	0.92 RPM ratio (pull-down/input)

Sequence	binding signal
GATGATTGTTCTCCCAGCTGATGAATTTAAGGACTCGAGTAAACAAATTTTCCTAATCTTTCTGTTCAAGCGCCATCTAC	0.845 RPM ratio (pull-down/input)
GATGATTGTTCTCCCAGCTGATGAATTTTGTACATCGAGTAAACAAATTTTCCTAATCTTTCTGTTCAAGCGCCATCTAC	1.22 RPM ratio (pull-down/input)
GATGATTGTTCTCCCAGCTGATGAATTCCGCCGATCGAGTAAACAAATTTTCCTAATCTTTCTGTTCAAGCGCCATCTAC	0.721 RPM ratio (pull-down/input)
GATGATTGTTCTCCCAGCTGATGAATTTGTCTATTCGAGTAAACAAATTTTCCTAATCTTTCTGTTCAAGCGCCATCTAC	1.28 RPM ratio (pull-down/input)
GATGATTGTTCTCCCAGCTGATGAATTCTCGGCCTCGAGTAAACAAATTTTCCTAATCTTTCTGTTCAAGCGCCATCTAC	0.731 RPM ratio (pull-down/input)
GATGATTGTTCTCCCAGCTGATGAATTACCGTGGTCGAGTAAACAAATTTTCCTAATCTTTCTGTTCAAGCGCCATCTAC	0.89 RPM ratio (pull-down/input)
GATGATTGTTCTCCCAGCTGATGAATTCAGATATTCGAGTAAACAAATTTTCCTAATCTTTCTGTTCAAGCGCCATCTAC	1.01 RPM ratio (pull-down/input)
GATGATTGTTCTCCCAGCTGATGAATTTTGTATATCGAGTAAACAAATTTTCCTAATCTTTCTGTTCAAGCGCCATCTAC	2.33 RPM ratio (pull-down/input)
GATGATTGTTCTCCCAGCTGATGAATTGATAGCTTCGAGTAAACAAATTTTCCTAATCTTTCTGTTCAAGCGCCATCTAC	0.923 RPM ratio (pull-down/input)
GATGATTGTTCTCCCAGCTGATGAATTGAGTATATCGAGTAAACAAATTTTCCTAATCTTTCTGTTCAAGCGCCATCTAC	1.1 RPM ratio (pull-down/input)
GATGATTGTTCTCCCAGCTGATGAATTCGCTTAATCGAGTAAACAAATTTTCCTAATCTTTCTGTTCAAGCGCCATCTAC	0.936 RPM ratio (pull-down/input)
GATGATTGTTCTCCCAGCTGATGAATTTTTTATCTCGAGTAAACAAATTTTCCTAATCTTTCTGTTCAAGCGCCATCTAC	0.997 RPM ratio (pull-down/input)
GATGATTGTTCTCCCAGCTGATGAATTGCATCTATCGAGTAAACAAATTTTCCTAATCTTTCTGTTCAAGCGCCATCTAC	1.75 RPM ratio (pull-down/input)
GATGATTGTTCTCCCAGCTGATGAATTGGTTGGTTCGAGTAAACAAATTTTCCTAATCTTTCTGTTCAAGCGCCATCTAC	1 RPM ratio (pull-down/input)
GATGATTGTTCTCCCAGCTGATGAATTGTCGCTGTCGAGTAAACAAATTTTCCTAATCTTTCTGTTCAAGCGCCATCTAC	1.02 RPM ratio (pull-down/input)
